From PubChem
ERK EGF inh: EGF-driven ERK pathway inhibition; HEK293-V1b, EGF-stimulated phospho-ERK AlphaScreen; Potency, µM (titrated, usually from 11.5 µM), most hits filed as inhibitors; 130,000 compounds, 0.41% hits; AID 1454; active = well fitted inhibition curve with a large enough effect; note: nearly all actives have a fitted effect of over 55% in size
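Concentration-response of compounds against EGF-driven ERK phosphorylation in V1b-expressing HEK293 cells; 30 min preincubation, 5 min EGF, AlphaScreen detection; Normalized to DMSO basal and 25 nM EGF.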
Of the large screens only hits and unclear results are named; the others gave an inactive call; ! = not active in a repeat. This is one part of a sample in which hits are shown more often than they occur.

CC1=Nc2cc(C(=O)O)ccc2Sc2ccc(Br)cc21	none
CCCCCCCCNC(C)C(O)c1ccc(SC(C)C)cc1 (stereo not given)	ERK EGF inh 35.5µM!
CN(C)/C=C(/C(=O)c1ccc(Cl)cc1)n1cncn1	none
Cc1ccc(C(=O)c2cc([N+](=O)[O-])ccc2N2CCOCC2)cc1	none
COc1ccc(C2c3c(ncn(CCCO)c3=N)Oc3ccc4ccccc4c32)cc1 (stereo not given)	ERK EGF inh 39.8µM
O=C(/C=C/c1ccccc1O)c1ccc(Cl)cc1	ERK EGF inh 40µM
COc1ccc(N(C)C(=O)Cc2c(C(=O)O)[nH]c3ccccc23)c(OC)c1	none
COc1cc(O)c(C(CCN2CCN(c3ccccc3)CC2)c2ccc(N(C)C)cc2)c(OC)c1 (stereo not given)	ERK EGF inh 17.8µM
COc1cc(N=C(N)N=C(N)N)cc(OC)c1	none
CCN(CC)c1ccc(NC2=C(Cl)C(=O)c3ccccc3C2=O)cc1	ERK EGF inh 10µM
Cc1ccc2c(c1)-c1c(ssc1=S)C(C)(C)N2C(=O)c1ccco1	ERK EGF inh 13µM
COC(=O)CN1C(=S)N(c2ccc(OC)cc2)C(=O)/C1=C/c1ccc(OC)cc1	none
COc1cc(OC)cc(C(=O)NNc2nc3cc4c(cc3s2)OCO4)c1	none
Cc1cc(C)nc(NC(=O)Cc2ccc([N+](=O)[O-])cc2)c1	none
COc1ccc(/C=C2\SC(=S)N(CCCC(=O)NNC(=O)c3ccccc3O)C2=O)cc1	none
Cc1cc(NC(=O)Nc2cc(Cl)ccc2C)no1	none
O=C(NN1CCN(Cc2ccccc2Cl)CC1)c1ccc(Cl)cc1	none
CC(C)(C)CC(C)(C)NC(=O)Nc1cccc([N+](=O)[O-])c1	none
COc1ccc(-c2ccc(OC)c([C@H]3[C@H]4C=CC[C@@H](C)[C@@H]4C(=O)N3Cc3ccccc3)c2)cc1C	none
CCOC(=O)c1cn[nH]c1C(F)(F)F	none
CC(=O)Nc1ccc(/C=C(\C#N)C(=O)NCc2ccccc2)cc1	none
COCCNC(=O)CSc1c2c(nc3ccc(Cl)cc13)CCCC2	none
CN1C(=O)/C(=C/C=C2/CCCN2C)N(C)C1=S	none
CCCCc1c(C)nc2cc(-c3ccco3)[nH]n2c1=O	none
Cc1cc(/C=C2/C(=O)N(C)C(=S)N2C)ccc1N1CCCC1	ERK EGF inh 25.1µM
O=C(O)CSc1ccc(NC(=O)Nc2ccccc2F)cc1	none
COc1ccccc1N1CCN(C(=O)/C=C/c2cccc([N+](=O)[O-])c2)CC1	none
C[C@]1(c2ccccc2)OC(C(=O)O)=CC1=O	none
Cc1sc2ncnc(NC(C)C(=O)O)c2c1C (stereo not given)	none
CC1(C)Cc2c(c(N3CCOCC3)nc3sc(-c4ccc(C(=O)O)o4)c(N)c23)CO1	none
CN(c1ccc(C(=O)Nc2cccnc2)cc1)S(C)(=O)=O	none
CCOc1ccc(Nc2c3ccccc3nc3ccccc23)cc1	none
COc1ccccc1-n1c(N)c(C(=O)NCC2CCCO2)c2nc3ccccc3nc21 (stereo not given)	none
COc1cccc(/C=N/Nc2ncnc3scc(-c4ccccc4)c23)c1O	none
CCc1c(C)sc(NC(=S)Nc2cccnc2)c1C(=O)OC	none
Cc1cccc(-c2cc3nc(C)c(C)c(NCCCn4ccnc4)n3n2)c1	ERK EGF inh 31.6µM
CCOc1cc(/C=C2/NC(=O)N(CC(=O)OC)C2=O)ccc1OC	none
Cc1ccc(NC(=O)c2cccs2)cc1S(=O)(=O)Nc1cccc(Cl)c1	ERK EGF inh 20µM
O=[N+]([O-])c1cccc(/C=N/Nc2nnc(-c3ccccc3)c(-c3ccccc3)n2)c1	none
Cc1oc(-c2cccc3ccccc23)nc1CN1CCN(c2ncnc3ccccc23)CC1	ERK EGF inh 32µM
Cc1cc(C)cc(NC(=S)N(C)C)c1	none
CN1Cc2c(N3CCOCC3)nc3sc(C(=O)c4ccc(Br)cc4)c(N)c3c2CC1(C)C	ERK EGF inh 35.5µM
Cc1c(N=c2scc(-c3ccccc3)n2C)c(=O)n(-c2ccccc2)n1C	none
Cc1cc(F)ccc1S(=O)(=O)Nc1ncnc2sc3c(c12)CCC3	none
COc1ccc(Nc2ncnc3ccc([N+](=O)[O-])cc23)c(OC)c1	none
Cc1nnc(NC(=O)CSc2nnc(-c3ccco3)o2)s1	none
COc1cccc(-c2ccc3ncnc(NC4CCNCC4)c3c2)c1	none
Nc1nc(-c2ccccc2)c(-c2ccc([N+](=O)[O-])cc2)s1	ERK EGF inh 25.1µM
CCN1CCN(C(=O)c2ccc(Sc3ccccc3Cl)c([N+](=O)[O-])c2)CC1	none
COc1cc(/C=N/N2CCN(C3c4ccccc4-c4ccccc43)CC2)cc(OC)c1O	none
CC(C)(C)c1nnc2cccc(Cl)n12	none
Cc1ccc(/C=N/NC(=O)c2nc3nc(C)cc(C)n3n2)cc1	none
CC(C)(C)c1[nH]nc2c1C(c1ccsc1)C(C#N)=C(N)O2 (stereo not given)	none
O=C(Nc1ccccn1)c1ccc(Cl)c([N+](=O)[O-])c1	none
C[C@@H](NCCc1ccc(O)cc1)[C@@H](O)c1ccc(O)cc1	none
COC(=O)c1c(NC(=O)c2ccc(OC(C)C)cc2)sc2c1CC(C)(C)NC2(C)C	ERK EGF inh 28.2µM
CCOCC(=O)OCC(=O)Nc1cc(OC)c([N+](=O)[O-])cc1C	none
Cc1ccc(C)c(NC(=O)COC(=O)c2cccc3c2C(=O)c2ccccc2C3=O)c1	none
N/C(Cc1ccccc1Sc1ccccc1)=N\O	none
CCCN1C(=O)/C(=C/c2ccncc2)SC1=S	none
COc1cc(OC)c(C(=O)NCC2CCCO2)cc1OC (stereo not given)	none
